Compounds with a hit are over-represented: about 3.1% of the library has one in this group of screens.
KLK7 zymogen act: proKLK7 (human) activation, primary screen; P49862; purified proKLK7, EDANS-DABCYL substrate fluorescence; 100% is mature enzyme control, 0% vehicle; activation, % at 7 µM; 370,000 compounds, 0.9% hits; AID 652039;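 active = activation above the mean of all tested compounds plus 3 SD, computed per campaign excluding outliers beyond control limits, cut at about 13% in these data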
Target sequence (P49862 whole entry, looked up): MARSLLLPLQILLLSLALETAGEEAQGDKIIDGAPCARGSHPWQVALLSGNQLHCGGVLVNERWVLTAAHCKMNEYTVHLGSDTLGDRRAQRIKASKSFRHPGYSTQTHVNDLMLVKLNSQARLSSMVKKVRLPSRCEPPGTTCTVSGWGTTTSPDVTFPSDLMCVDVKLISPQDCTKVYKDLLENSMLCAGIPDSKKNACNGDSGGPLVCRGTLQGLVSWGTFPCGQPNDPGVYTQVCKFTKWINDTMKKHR
LEDGF integ inh: blocks HIV-1 LEDGF/p75-dependent DNA integration. TR-FRET IN-LEDGF/p75 DNA integration, Eu/Cy5. inhibition, % at 3.7 µM. 370,000 compounds, 0.64% hits;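 active = inhibition above the screen-wide mean plus 3 SD, cut at about 13% in these data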;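 also: signal is the Cy5 over europium emission ratio at 671 and 618 nm; 0% = plate median of compound wells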
Neddyl block: inhibitors of human cullin neddylation. P61081+Q13564. TR-FRET cullin neddylation, biochemical. calls only at 25 µM. 360,000 compounds, 0.58% hits. AID 651699; in the data active = inhibition above about 36%
MBD2 DNA inh: MBD2-methylated oligo binding inhibition; 370,000 compounds, 0.31% hits; inhibition, % at 4.4 µM; TR-FRET, MBD2 binding to methylated oligonucleotide; in the data active = inhibition above about 13%
Target sequence (Q9UBB5 whole entry, looked up): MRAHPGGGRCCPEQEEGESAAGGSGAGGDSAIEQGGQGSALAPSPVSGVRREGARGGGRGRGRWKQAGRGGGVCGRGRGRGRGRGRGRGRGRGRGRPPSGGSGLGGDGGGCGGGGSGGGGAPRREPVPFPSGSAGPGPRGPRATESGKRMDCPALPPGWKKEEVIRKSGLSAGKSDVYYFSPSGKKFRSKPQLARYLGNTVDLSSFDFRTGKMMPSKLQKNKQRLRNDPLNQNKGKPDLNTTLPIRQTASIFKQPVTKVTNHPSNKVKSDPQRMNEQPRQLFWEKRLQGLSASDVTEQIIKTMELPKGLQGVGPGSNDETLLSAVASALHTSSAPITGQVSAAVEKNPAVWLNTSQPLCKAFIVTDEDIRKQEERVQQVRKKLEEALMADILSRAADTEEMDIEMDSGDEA
UHRF1 binding: human UHRF1 methylated DNA binding inhibitors. Q96T88. 370,000 compounds, 0.75% hits. AID 687016. UHRF1 binding to methylated oligo, TR-FRET. inhibition, % at 4.4 µM; in the data active = inhibition above about 21%;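 also: UHRF1 SRA domain binding a hemimethylated CpG hairpin DNA probe; 0% = median of test compound wells and 100% = reference inhibitor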
Rin1-Abl PPI inh: human Rin1-Abl interaction inhibition; AID 588664; P00519+Q13671; inhibition, % at 7.35 µM; TR-FRET Rin1/Abl binding, biochemical; 360,000 compounds, 0.4% hits; in the data active = inhibition above about 5%, passing the limit was not always enough
Rin1 Abl conf: confirmation of inhibitors of human Rin1-Abl interaction. shares compounds with Rin1-Abl PPI inh. TR-FRET Rin1-Abl binding, purified proteins. inhibition, % at 7.35 µM. 1,300 compounds, 49% hits. AID 602124; in the data active = inhibition above about 6.5%
GFP quench-1: counter-screen for Rin1-Abl inhibitors: GFP fluorescence quenchers; 1,300 compounds, 8.5% hits; inhibition, % at 6.75 µM; shares compounds with Rin1-Abl PPI inh; AID 602125; inhibitors/quenchers counterscreen; in the data active = inhibition above about 6.5%;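 also: ABL1-eGFP fusion protein alone without its partner RIN1-SBP; 0% = protein with vehicle and 100% = wells lacking protein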
GFP quench dose: GFP fluorescence interference dose response; shares compounds with Rin1-Abl PPI inh; GFP fluorescence interference/quenching counterscreen; IC50, µM; 230 tested, under 10 active; AID 602182;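 also: ABL1-eGFP fusion protein alone without its RIN1 binding partner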
GFP quench-2: counter-screen for Rin1-Abl interaction inhibitors: GFP fluorescence quenching; shares compounds with Rin1-Abl PPI inh; GFP fluorescence quenching counterscreen, biochemical; IC50, µM; 25 tested, under 10 active; AID 602397
* marks the source's active call; other numbers are inactive results; i = inactive; . = not tested or not shown. Unless noted, no rule for the calls is given here.

SMILES	KLK7 zymogen act	LEDGF integ inh	Neddyl block	MBD2 DNA inh	UHRF1 binding	Rin1-Abl PPI inh	Rin1 Abl conf	GFP quench-1	others
COc1ccc(S(=O)(=O)N2CCCCC2)cc1NC(=O)C1CC1C (stereo not drawn)	-0.4	1.2	i	-3.8	-2.7	5.5	.	.
Cc1c(CC(=O)O)c(=O)oc2c(C)c(OCc3ccc(F)cc3Cl)ccc12	-0.7	2.3	i	-4.1	-1.6	-2.4	.	.
Cc1c(C(=O)NC2CCC(C)CC2)oc2ccccc12 (stereo not drawn)	0.2	-0.3	i	-0.5	0.6	4.0	.	.
CN(C(=O)c1ccc(NC(=O)Cc2ccc(NC(=O)C3CCN(C(=O)C4CCCC4)CC3)cc2)cc1)C1CCCC1	0.8	2.9	i	-0.5	0.4	21.7*	27.5*	-1.2	GFP quench dose=>67.5
Cc1ccc(S(=O)(=O)N2C[C@H]3[C@H]4C(=O)N(c5ccccc5)C(=O)[C@H]4CC(=O)[C@H]3[C@@H]2c2cccc3ccccc23)cc1	-0.1	3.6	i	-2.9	0.0	48.0*	-0.7	-2.2
O=C1Nc2ccccc2N=C(c2ccccc2)c2ccccc21	-0.2	1.2	i	-2.2	-1.8	5.9*	2.0	-3.5
Cn1c(=O)[nH]c(=O)c2c1nc(NCc1ccco1)n2Cc1ccccc1Cl	0.9	0.8	i	-5.2	0.5	13.2*	17.5*	-1.1	GFP quench dose=>67.5
Cc1cc(S(=O)(=O)N2CCN(C(=O)CCC(=O)N3CCOCC3)CC2)ccc1Br	0.3	0.2	i	-1.7	1.3	15.8*	21.1*	0.1	GFP quench dose=>67.6
O=C(CSc1ccc2nc(-c3ccccc3)cn2n1)NCC1CCCO1 (stereo not drawn)	11.4	-2.2	.	1.1	1.4	-2.1	.	.
CN(C)C(=O)c1cn(N(C)c2ncc(C(F)(F)F)cc2Cl)c(=O)c2ccccc12	-0.2	0.9	i	-2.1	0.5	1.3	.	.
CCCNC(=O)c1oc2ccc3c(c2c1C)C(=O)CC(C)(C)O3	6.5	-1.9	.	-2.6	1.0	-0.5	.	.
CCOc1ccc(S(=O)(=O)N2CCN(C)CC2)c(C)c1C	0.0	0.6	i	-1.0	-3.0	5.8*	0.5	-1.4
COC(=O)N[C@@H]1C[C@H]2[C@@H]3CC[C@H]4C[C@@H](OC)CC[C@]4(C)[C@H]3CC[C@]12C	-8.1	0.5	i	0.6	3.0	0.8	.	.
COc1cc(NC(=O)C2CCCN(S(=O)(=O)c3ccc(Br)s3)C2)cc(OC)c1 (stereo not drawn)	0.1	-3.2	.	-0.4	1.0	.	.	.
CC(=O)c1c(O)cc(C)n(-c2ccc(F)cc2)c1=O	0.1	0.5	i	-0.8	3.5	-0.9	.	.
Cc1ccc(NS(=O)(=O)c2cccc(C(=O)N/N=C/c3c(C)nn(-c4ccccc4)c3N3CCCC3)c2)c(C)c1	-10.8	-1.5	.	-0.3	-1.7	-0.8	.	.
CN(C(=O)c1ccc(NC(=O)Cc2ccc(NC(=O)C3CCN(C(=O)CCc4ccccc4)CC3)cc2)cc1)C1CC1	0.6	-0.7	i	3.1	2.9	11.7*	17.1*	-0.4
CC1C(C#N)=C(SCC(N)=O)NC2=C1C(=O)CC(C)(C)C2 (stereo not drawn)	0.1	3.7	i	-3.5	2.8	7.1	.	.
CCOc1ccc(CCNC(=O)CN2C(=O)c3cccnc3Oc3ccc(Cl)cc32)cc1	0.5	0.4	i	-4.1	1.7	26.5*	24.3*	-1.5	GFP quench dose=>67.5
CN(C(=O)c1ccc(NC(=O)Cc2ccc(NC(=O)C3CCCN(C(=O)C4CCCC4)C3)cc2)cc1)C1CC1 (stereo not drawn)	0.8	1.0	i	-1.9	1.3	12.6*	18.5*	1.6
COc1ccccc1C(=O)c1cc2ccc(O)cc2oc1=O	-0.1	1.8	i	0.2	-4.1	-0.2	.	.
O=C(N[C@@H](Cc1cccnc1)C(=O)N1CCC[C@H]1C(=O)NC1CCCC1)c1ccc(Cl)c(Cl)c1	-0.7	-1.4	.	1.7	3.6	.	.	.
O=c1cc(-c2ccccc2)oc2cc(O)ccc12	-4.3	5.5	i	0.7	-7.9	63.9*	-0.5	0.1
O=C(Nc1cccc(Cl)c1)Nc1ccc2nccnc2c1	0.2	-0.4	i	1.6	-2.7	-1.9	.	.
CCOc1ccc2nc(N(CCN(C)C)C(=O)c3cc4ccccc4cc3OC)sc2c1	.	.	i	.	.	16.9*	16.9*	-2.1	GFP quench dose=>67.5
SMILES	KLK7 zymogen act	LEDGF integ inh	Neddyl block	MBD2 DNA inh	UHRF1 binding	Rin1-Abl PPI inh	Rin1 Abl conf	GFP quench-1	others
CCCCCCc1cc2cc(S(=O)(=O)c3ccc(F)c(Cl)c3)c(=O)oc2cc1O	-4.7	-1.3	.	-1.1	0.9	2.1	.	.
Cc1cc(C)cc(NC(=O)c2cc3c(=O)n4ccccc4nc3s2)c1	1.4	3.6	.	4.2	1.8	1.1	.	.
O=C(Cc1ccc(NC(=O)C2CCN(C(=O)C3CCCCC3)CC2)cc1)Nc1ccc(C(=O)N2CCOCC2)cc1	0.4	0.0	i	1.6	1.8	38.8*	44.0*	0.3	GFP quench dose=>67.6;GFP quench-2=>67.5
CCC(Oc1ccc2c(=O)c(-c3ccccc3OC)coc2c1)C(=O)OCc1ccccc1 (stereo not drawn)	0.8	4.5	i	-5.0	-1.2	-0.1	.	.
O=C(CN1CCN(C(c2ccccc2)c2ccccc2)CC1)N1CCOCC1	0.2	4.9	i	4.0	-1.0	-3.4	.	.
Cc1cc(C)n(CCC(=O)N2c3ccccc3CC2C)n1 (stereo not drawn)	0.2	-0.2	i	1.8	1.7	-0.9	.	.
C/C(=N\NC(=O)c1ccc2c(c1)OCCO2)c1ccccc1	0.6	7.4	i	-3.0	-1.8	6.5*	-3.0	-2.3
COc1ccc(Cn2c(=O)[nH]c3cc(C(=O)NC4CCN(Cc5ccccc5)CC4)ccc32)cc1	0.8	0.6	i	1.6	3.7	11.9*	16.1*	-0.8
Cc1ccc(-n2c(SCC(=O)N3Cc4ccccc4CC3C(=O)O)nnc2-c2cccnc2)c(C)c1 (stereo not drawn)	0.5	-0.5	i	-3.7	-2.5	7.0*	18.1*	2.1	GFP quench dose=>67.6
COc1cccc(C2(O)CCN(C(=O)c3cccs3)CC2)c1	-0.1	0.0	i	-0.3	1.2	6.7*	0.9	-0.4
COc1ccc(-c2c(C)oc3c(CN4CCCC(C)C4)c(O)ccc3c2=O)cc1OC (stereo not drawn)	7.4	0.0	.	0.1	-3.0	-0.3	.	.
CN(C(=O)c1ccc(NC(=O)Cc2ccc(NC(=O)C3CCN(C(=O)C4CCCCC4)CC3)cc2)cc1)C1CC1	0.5	0.5	i	2.9	0.5	68.1*	66.0*	-0.6
Cc1ccc(Cn2c(=O)n(Cc3ccc(C(=O)NCC4COC4)cc3)c(=O)c3ccccc32)cc1	0.5	4.2	.	0.7	-0.2	.	.	.

Assay outcomes deposited in PubChem BioAssay by several laboratories.
